Measurements reported in PubChem BioAssay (NCI).
This is part of a sample that, as a whole, favours compounds with a hit. Of some 83,000 tested, about 20% had one in any assay.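 Negative percent growth values reflect cell death: -40 means 40% of the cells present at the start died, and -100 means all died.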 Unmarked numbers belong to inactive results. The source made the active and inactive calls. How the source made its calls: active means growth percent below 10; inactive means the rest.

Key:
Experiment in all cases: NCI-60 one-dose screen, 48 h (100 = growth as untreated, 0 = no growth, -100 = all killed)
Conditions in all cases: 10 µM unless noted
NCI-H23 lung = test system: NCI-H23 lung
NCI-H226 lung = test system: NCI-H226 lung
NCI-H322M lung = test system: NCI-H322M lung
HOP-62 NSCLC = test system: HOP-62 NSCLC
NCI-H460 lung = test system: NCI-H460 lung
HOP-92 NSCLC = test system: HOP-92 NSCLC
NCI-H522 lung = test system: NCI-H522 lung
A549/ATCC NSCLC = test system: A549/ATCC NSCLC
786-0 renal = test system: 786-0 renal
COLO 205 colon = test system: COLO 205 colon
DU-145 prostate = test system: DU-145 prostate
K-562 leukemia = test system: K-562 leukemia
MALME-3M melanoma = test system: MALME-3M melanoma
MDA-MB-231 breast = test system: MDA-MB-231 breast
RXF 393 renal = test system: RXF 393 renal
SF-268 CNS = test system: SF-268 CNS
SF-295 CNS = test system: SF-295 CNS
SF-539 CNS = test system: SF-539 CNS
UACC-257 melanoma = test system: UACC-257 melanoma
M14 melanoma = test system: M14 melanoma

Row | SMILES | growth (NCI-H23 lung) | growth (NCI-H226 lung) | growth (NCI-H322M lung) | growth (HOP-62 NSCLC) | growth (NCI-H460 lung) | growth (HOP-92 NSCLC) | growth (NCI-H522 lung) | growth (A549/ATCC NSCLC) | growth (786-0 renal) | growth (COLO 205 colon) | growth (DU-145 prostate) | growth (K-562 leukemia) | growth (MALME-3M melanoma) | growth (MDA-MB-231 breast) | growth (RXF 393 renal) | growth (SF-268 CNS) | growth (SF-295 CNS) | growth (SF-539 CNS) | growth (UACC-257 melanoma) | growth (M14 melanoma)
1 | COc1ccc(C(=O)c2cc(C)c(OC)c(C)c2)c(OC)c1N(C(=O)C(Cl)Cl)C(=O)C(Cl)Cl | 21.9% | 15.9% | 41.5% | 17.7% | 2% (active) | 2.49% (active) | 11% | 13.6% | 14.1% | -34.6% (active) | 1.52% (active) | 8.2% (active) | 58.2% | 13.2% | 41.2% | 30.6% | 7.31% (active) | -16% (active) | 48.3% | -14.8% (active)
2 | Nc1c(C(=O)Nc2ccc(Cl)cc2)cc(-c2nc3ccccc3s2)c(=O)n1NS(=O)(=O)c1ccc(Cl)cc1 | 92.7% | 86.4% | 93.8% | 102% | 106% | 96.2% | 91.3% | 104% | 101% | 105% | 107% | 95.7% | 107% | 94.1% | 104% | 96.7% | 98.4% | 102% | 104% | 
3 | COc1cc(C(=O)/C=C/c2c(C)n([O-])c3ccc(Cl)cc3[n+]2=O)cc(OC)c1OC | 72% | 93.2% | 102% | 82% | 83% | -31.2% (active) | -77.3% (active) | 81.5% | 61.7% | 36.4% | 36.3% | 1.97% (active) | 95.4% | 81% | 43.2% | 65.5% | 95% | 73.7% | 81.2% | 80.9%
4 | c1ccc(-c2nn(-c3ccccc3)[n+](-c3cccc4ccccc34)n2)cc1 | 1.91% (active) | 26.9% | 42.2% | 41.7% | 1.82% (active) | -13.2% (active) | -8.34% (active) | 23.4% | 42.5% | 3.41% (active) | 29.1% | 8.3% (active) | -38.7% (active) | 31.5% | 30.8% | 26.4% | 16.8% | 25.6% | 17.5% | 27.6%
5 | NC(=S)N/N=C(/c1ccccc1)c1ccccc1N | 94.9% | 82.2% | 91.8% | 98.5% | 102% | 102% | 88.9% | 87.3% | 101% | 108% | 94.2% | 45.5% | 93.7% | 85.8% | 105% | 92.9% | 82.5% | 99.6% | 54% | 88.2%
6 | Cc1cc2cc3cc(C)c(N)cc3[n+](C)c2cc1N | 0.672% (active) | 30.9% | 28.4% | 19.3% | -14.5% (active) | -11.9% (active) | -4.5% (active) | 3.82% (active) | 14.7% | -46.5% (active) | 19.1% | 9.81% (active) | 1.11% (active) | 20.2% | 26.3% | 14.2% | -4.54% (active) | 17.3% | 5.88% (active) | 
7 | C#CC(=O)Nc1cccc(Nc2nc3c(c(NCc4ccccc4)n2)CCCC3)c1 | -61.2% (active) | -31.4% (active) | -56.9% (active) | -82.8% (active) | -57.8% (active) | -71.7% (active) | -60.7% (active) | -48.5% (active) | -90.3% (active) | -68.9% (active) | -85.1% (active) | -22.3% (active) | -64.1% (active) | -71.7% (active) | -99.5% (active) | -78.5% (active) | -84% (active) | -90.7% (active) | -90.6% (active) | -88.2% (active)
8 | BrC(Br)(Br)c1cnc2ccccc2n1 | 64.2% | 21.3% | 74.9% | 60% | 8.61% (active) | 7.52% (active) | -61.3% (active) | 34.6% | 67.7% | -86.4% (active) | 4.36% (active) | 1.19% (active) | -10.4% (active) | 46% | -31.5% (active) | 54.5% | 74.3% | 27.2% | 39.9% | 42.9%
9 | FCc1nc2nc(Cl)c(Cl)nc2[nH]1 | 99.3% | 104% | 113% | 94.8% | 108% | 81.2% | 95.9% | 98.9% | 103% | 109% | 104% | 93% | 97.3% | 128% | 105% | 94.9% | 93.7% | 100% | 99.2% | 107%
10 | Nc1c(C(=O)Nc2cccc3ccncc23)sc2nc3c(cc12)C(=O)CCC3 | 58.1% | 73.8% | 72.3% | 62.8% | 11.6% | 69.6% | -15.7% (active) | 38.6% | 44.5% | 28.2% | 38.5% | 24.8% | 63.7% | 62.8% | 29.8% | 55.1% | 20.1% | 16.1% | 49.2% | 26.1%
11 | COc1cc2c(cc1[N+](=O)[O-])-c1ccc([N+](=O)[O-])cc1/C2=N/NC(N)=S | 71.5% | 62.6% | 93.9% | 99.9% | 29.6% | 78.3% | 35.5% | 69.2% | 70.6% | 66.7% | 79% | 59.9% | 93.7% | 74.4% | 68.2% | 73.9% | 43.6% | 73% | 75.5% | 
12 | Fc1cc(C2=NNC(c3ccc[nH]3)C2)ccc1-n1ccc(C(F)(F)F)n1 (centres undefined) | 89.2% | 83.9% | 86.3% | 80.3% | 64.8% | 102% | 73.6% | 68.4% | 85.8% | 109% | 82.8% | 62.2% | 93.7% | 62.7% | 105% | 67.3% | 71.3% | 88.1% | 98.5% | 
13 | NC(=O)c1cccc(-n2ccc3cc(NC(=O)Nc4cc(C(F)(F)F)cc(C(F)(F)F)c4)ccc32)n1 | 44.5% | 70% | 71.4% | 44.8% | 29% | 52.5% | 59.1% | 34.1% | 24.3% | 62.5% | 50.7% | 33.4% | 43.1% | 65.5% | 7.56% (active) | 38.5% | 18.5% | 52.2% | 72.2% | 
14 | CCNC(=S)NNC(=O)c1cc2ccc1CCc1ccc(cc1)CC2 | 97.7% | 106% | 95.1% | 101% | 103% | 97.2% | 92.7% | 101% | 106% | 107% | 103% | 100% | 101% | 100% | 109% | 95.4% | 93.2% | 101% | 109% | 
15 | CCCCCCCCOC(=O)c1ccc(O)c(OC)c1 | 92.5% | 88.5% | 86.9% | 99.3% | 104% | 84.9% | 73% | 89.6% | 106% | 114% | 104% | 116% | 99.7% | 85% | 100% | 83.8% | 98.7% | 92.6% | 86.6% | 106%
16 | CCCC/C(=N\N=C(N)N)c1ccc(F)cc1 | 34.9% | 31.6% | 61.5% | 27.9% | 16.2% | 31.4% | 10.2% | 31.8% | 26.8% | 8.47% (active) | 44.1% | 10.4% | 40.6% | 59.3% | -5.71% (active) | 45.2% | 18.4% | 11.7% | 44.1% | 13.7%
